VP16 counter – counter-screen for ROR gamma inhibitors: Gal4-VP16 reporter; Drosophila S2 Gal4-VP16 UAS-luciferase, luminescence, 20 h; Potency, µM (titrated, usually from 53.6 µM), for the others: at the highest dose activity, negative = inhibition, hits mostly inhibitors; 310,000 compounds, 3.5% hits;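 note: Gal4-VP16 expression switched on by copper sulfate through the metallothionein promoter; nearly all actives have a fitted effect of over 50% in size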
RORgamma inh – blocks mouse ROR gamma transcriptional activity. Drosophila S2 Gal4-RORgamma UAS-luciferase reporter, 20 h. 310,000 compounds, 5.4% hits. P51450. Potency, µM (titrated, usually from 53.6 µM), for inactives: top-dose activity change, negative = inhibition, usual class: inhibitors; note: nearly all actives have a fitted effect of over 60% in size
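Stably transfected Drosophila Schneider cells are the test system, with ROR gamma fused to Gal4 and luciferase under UAS control; luminescence is read after 20 hr of 700 uM copper sulfate induction at ambient temperature.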
NPSR antagonist – blocks cAMP signaling of the human neuropeptide S receptor; CHO-NPSR cells, cAMP TR-FRET, antagonist mode; Potency, µM (top dose mostly 38.3 µM), for the others: at the highest dose activity change, negative = inhibition, most hits filed as inhibitors; 220,000 compounds, 1% hits; AID 1461; note: nearly all actives have a fitted effect of over 50% in size
B2AR arrestin – beta2AR (human) beta-arrestin recruitment activity; P07550; beta-arrestin recruitment to beta2AR, cell-based reporter; Potency, µM (doses to about 46.1 µM), for the others: at the top dose activation, usual class: activators; 330,000 compounds, 0.02% hits; AID 492947;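 note: 0% = DMSO controls and full agonism = EC100 isoproterenol or metaproterenol; nearly all actives have a fitted effect of over 65% in size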
Target sequence (P07550 whole entry, looked up): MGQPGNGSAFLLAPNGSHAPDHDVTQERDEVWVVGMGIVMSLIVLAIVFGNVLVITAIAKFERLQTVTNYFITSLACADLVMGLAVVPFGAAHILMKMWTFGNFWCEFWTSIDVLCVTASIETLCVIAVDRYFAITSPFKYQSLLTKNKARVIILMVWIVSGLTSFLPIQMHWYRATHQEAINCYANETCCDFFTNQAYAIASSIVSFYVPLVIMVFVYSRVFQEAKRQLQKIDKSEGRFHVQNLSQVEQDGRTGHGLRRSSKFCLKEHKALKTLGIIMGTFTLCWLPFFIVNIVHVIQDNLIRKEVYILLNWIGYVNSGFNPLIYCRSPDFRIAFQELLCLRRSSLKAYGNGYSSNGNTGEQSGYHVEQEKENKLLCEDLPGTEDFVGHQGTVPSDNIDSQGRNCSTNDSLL
An asterisk follows results filed as active; ? = inconclusive; · = not tested or not shown; [ ] = dose if it differs, or a comment. Shown are actives, neighbours in structure and some others; about 5.7% of the full set was active somewhere. Calls come from the whole dose curve; as a rule, active = well fitted curve in the direction sought with a large enough effect; inconclusive = small, poorly fitted or top-dose-only effect, or another doubt; inactive = no such curve, though single readings can be large; an effect the other way counts as inactive or inconclusive. Unless noted, % is set by controls: 0 for no effect and ±100 for the full control effect; potency is the fitted concentration of half-maximal effect.

SMILES	VP16 counter	RORgamma inh	NPSR antagonist	B2AR arrestin
O=[N+]([O-])c1cc([N+](=O)[O-])c2nonc2c1Nc1ccc(O)cc1	13µM*	11µM*	·	0%
CCNc1nc(NC(C)(C)C)nc(SC(C(C)=O)C(C)=O)n1	-22%	?	0%[46.1 µM]	-2%
O=C(O)c1cccc(NC(=S)N/N=C/c2ccccc2OCc2ccc(Br)cc2)c1	-6%	13µM*	-46%	0%
CN(C)c1ccc(/C=C/c2nc3ccccc3c(=O)[nH]2)cc1	?	2µM*	·	-1%
CCNC(=S)NS(=O)(=O)c1ccccc1	-3%	?	4%[46.1 µM]	0%
Oc1ccc(N=Nc2ccc3c(c2)OCO3)c2ccccc12	0.63µM*	0.13µM*	4%	0%
CC1=CSC2=NC(=O)/C(=C\c3cccn3-c3ccc([N+](=O)[O-])cc3)C(=N)N12	3.2µM*	?	-8%	0%
COC(=O)c1cc(S(=O)(=O)C(C)C)c(S(C)=O)s1 (centres undefined)	6%	?	21%	9%
COc1ccc2c(c1)C(=O)[C@H](OC(=O)NCc1ccc3c(c1)OCO3)[C@@H](c1ccc(OC)c(Br)c1)O2	3%	-10%	·	·
CC12CC3CC(C)(C1)CC(C(=O)Nc1nncs1)(C3)C2	18µM*	?	·	0%
OCCNC(=S)Nc1ccc(Cl)c(Cl)c1	11%	5%	8%	-1%
Cc1nc(-c2ccccc2)c(-c2ccncc2)o1	-3%	6%	·	·
CC(C)C[C@@H](CC(=O)N[C@@H](CCC(=O)O)CC(=O)O)NC(=O)[C@@H]1CCCC[C@H]1NC(=O)C[C@H](CCCN)NC(=O)C[C@H](Cc1c[nH]c2ccccc12)NC(=O)[C@@H]1CCCC[C@H]1N	-4%	-9%	·	·
Cc1c(C(=O)N2CCOCC2)sc(NC(=O)CCl)c1C#N	?	13µM*	·	0%
C/C(=N\NC(=O)C(C)n1nc(C)c([N+](=O)[O-])c1C)c1ccccc1O (centres undefined)	0.18µM*	0.14µM*	11%	2%
CC(C)C[C@H](N)c1nnc(S(=O)(=O)Cc2ccc(F)cc2)o1	14µM*	0%	?	0%
CC(=O)Nc1ccc(C2NC(=S)N(c3ccccc3C(F)(F)F)C(C)=C2C(=O)N2CCOCC2)cc1 (centres undefined)	-16%	4%	4%	0%
CCOc1ccc(S(=O)(=O)Nc2ccc(C(=O)NCC(c3ccco3)N3CCCCC3)cc2)cc1 (centres undefined)	·	·	·	3%
Cc1[nH]n(-c2ccccc2)c(=O)c1N=Nc1cccc(S(=O)(=O)N2CCOCC2)c1	?	7.9µM*	-7%[46.1 µM]	-1%
O=C(CSC1=NNC(c2ccccn2)S1)Nc1ccccc1 (centres undefined)	2.5µM*	1µM*	24%	0%
COc1ccccc1C(=O)Nc1c(C(=O)N2CCN(C)CC2)oc2ccccc12	-13%	-6%	·	0%
CC(OC(=O)c1ccc(C(C)(C)C)cc1)C(=O)NC1CCCCC1C (centres undefined)	14µM*	42%	·	0%
O=C(ONC1=NCCCCC1)c1cccc([N+](=O)[O-])c1	-27%	7.1µM*	11%	-1%
S=C(NCc1ccc(Cl)cc1)NN1CCOCC1	?	10µM*	14%	0%
Cc1ccc(OCCn2c(NC(=O)c3ccco3)nc3ccccc32)cc1	2µM*	1.6µM*	-3%[46.1 µM]	0%
SMILES	VP16 counter	RORgamma inh	NPSR antagonist	B2AR arrestin
COc1ccc(NC(=O)CN(c2c(C)cccc2C)S(C)(=O)=O)cc1	0%	-10%	·	1%
C[C@@H](CN(C)C)CN1c2ccccc2CCc2ccccc21	-11%[17 µM]	4%[2.98 µM]	·	·
COc1ccc(NC(=S)NCCC(c2ccccc2)c2ccccc2)c(OC)c1	3.2µM*	4µM*	-27%[46.1 µM]	-1%
Cn1c(N/N=C/c2ccccc2)nc2sc3c(c2c1=O)CCC3	7.1µM*	1.6µM*	-28%[46.1 µM]	0%
O=C(N/N=C/c1ccccc1)c1ccc2c(c1)OCO2	11µM*	?	·	0%
CCOc1ccc(-c2nnc(-c3ccccc3)o2)cc1	?	10µM*	-12%[46.1 µM]	0%
CNC(=S)NNC(=O)c1cc(-c2cccnc2)nc2ccccc12	16µM*	7.1µM*	·	0%
COc1ccccc1/C=C\C=N\n1c(-c2ccc(Cl)cc2Cl)n[nH]c1=S	10µM*	7.9µM*	-7%	0%
N[C@@H](Cn1cc(F)c(=O)[nH]c1=O)C(=O)O	8%	-10%	·	·
CC(=O)c1c(C)[nH]c(C(=O)Nc2nc(-c3ccc(Cl)cc3)cs2)c1C	?	?	-6%	-1%
COc1ccc([N+](=O)[O-])cc1NC(=O)C(C)OC(=O)CSC(C)C(=O)Nc1cc(C)on1 (centres undefined)	·	·	·	0%
Cc1cc(C(=O)NCCC2=CCCCC2)c(C)o1	?	10µM*	6%[46.1 µM]	5%
CC1CCCC(NC(=S)Nc2cccc(S(=O)(=O)N(C)C)c2)C1C (centres undefined)	?	13µM*	-11%	0%
COc1cccc(C(=O)NC(=S)Nc2ccc(Cl)cc2C(=O)O)c1	7.1µM*	10µM*	13%	0%
Cc1ccc(-c2cc3cccc[n+]3cc2-c2ccc(C)cc2)cc1	13µM*	?	-1%	0%
COc1ccccc1C/C(N)=N/OC(=O)c1ccc(C)c([N+](=O)[O-])c1	-11%	39%	-10%[46.1 µM]	-2%
Cc1cc(NC(=O)CSc2ccc(-c3ccc(F)cc3)nn2)no1	-2%	14%	6%	0%
CC(C)c1ccc(C(=O)NNC(=O)c2ccncc2)cc1	-2%	-7%	·	-1%
Cc1cccc(NC(=O)c2nc[nH]c2C(=O)N[C@@H](CC(C)C)C(=O)OC(C)(C)C)c1	10µM*	5.6µM*	?	0%
CC(=O)Nc1cc(OC(C)=O)c2nonc2c1OC(C)=O	?	11µM*	?	0%
COc1ccc(-c2nc3ccccc3s2)cc1O	8.9µM*	10µM*	?	0%
C=CCN1C(=O)/C(=c2\sc3nc(=O)c(Cc4ccccc4Cl)nn3c2=O)c2ccccc21	?	13µM*	7%	0%
Cc1ccc(/C=N/NC(=O)c2cccnc2)o1	-10%	-27%	9%	0%
COc1cc(C(=O)NC(=S)Nc2ccc(N3CCCC3)cc2)cc(OC)c1OC	4.5µM*	7.9µM*	16%[46.1 µM]	-1%
FC(F)(F)c1ccccc1NC(=S)N/N=C1\CC2CC=CC12 (centres undefined)	14µM*	0.5µM*	-39%	9%
SMILES	VP16 counter	RORgamma inh	NPSR antagonist	B2AR arrestin
Cc1ccc(NC(=S)NC(C)(C)C)c([N+](=O)[O-])c1	7.9µM*	3.2µM*	-20%	3%
O=C(O)c1cccc(NC(=S)N/N=C/c2ccccc2OCc2cccc(Br)c2)c1	-8%	11µM*	?	0%
Cc1onc(-c2ccccc2)c1C(=O)NCCSCc1ccco1	·	·	·	0%
CCOC(=O)N1CCN(C(=O)CCCn2c(=S)[nH]c3ccsc3c2=O)CC1	-8%	-24%	-11%	0%
Cc1nnc(NC(=O)C(C)Sc2nnc(CNC(=O)c3ccccc3F)n2C)s1 (centres undefined)	·	·	·	0%
S=c1[nH]nc(-c2ccccc2)n1/N=C/c1ccc(-c2ccccc2Cl)o1	?	4.5µM*	-52%	0%
CC(C)(C)C(=O)Nc1ccc(-c2nc3ccccc3c(=O)o2)cc1	?	?	11%	-1%
COc1ccc(C(=O)/C=C/c2ccc(O)cc2)c(O)c1CC=C(C)C	7.9µM*	4µM*	-8%	0%
